A selection: hits, their analogues and other compounds. The true share with any hit is near 31%.
CYP2C19 activ = cytochrome P450 2C19 (human) activation. P33261. recombinant CYP2C19, luciferin-H EGE luminescence; hits give high values; 0 = fully inhibited enzyme, 1 = untreated enzyme. activation factor at 5 µM. 96,000 tested, under 10 active. AID 1025;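 active = activation factor of at least 2 at 5 µM in the primary screen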;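 note: 0 = wells with 2.5 mM tranylcypromine and 1 = vehicle-only wells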
CYP2C9 inh = inhibitors of human CYP2C9. AID 777. CYP2C9 Supersomes, luciferin-H conversion, luminescence. hit rate 20% among 96,000. inhibition, % at 5 µM. P11712;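 active = blocking of liver enzyme CYP2C9 beyond about 50% at 5 µM, limit read from the data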
Target sequence (P11712 whole entry, looked up): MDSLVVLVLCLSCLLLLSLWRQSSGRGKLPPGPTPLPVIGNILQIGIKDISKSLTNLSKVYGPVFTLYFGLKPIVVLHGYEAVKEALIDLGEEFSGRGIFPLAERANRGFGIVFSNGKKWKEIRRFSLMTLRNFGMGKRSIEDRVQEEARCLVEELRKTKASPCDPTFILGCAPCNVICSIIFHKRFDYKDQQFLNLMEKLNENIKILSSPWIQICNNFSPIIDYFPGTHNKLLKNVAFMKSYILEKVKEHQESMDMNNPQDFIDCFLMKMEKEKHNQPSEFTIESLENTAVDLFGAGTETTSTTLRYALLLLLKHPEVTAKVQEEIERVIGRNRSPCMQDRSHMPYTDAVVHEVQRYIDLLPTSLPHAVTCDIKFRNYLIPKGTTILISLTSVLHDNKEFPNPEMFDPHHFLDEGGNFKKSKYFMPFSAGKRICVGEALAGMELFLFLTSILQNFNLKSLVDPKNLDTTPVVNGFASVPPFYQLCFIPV
CYP2C19 inhib = blocks human cytochrome P450 2C19 | CYP2C19 Supersomes, luciferin-H EGE luminescence, 30 min | inhibition, % at 5 µM | hit rate 21% among 96,000;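 active = CYP2C19 inhibition above a set limit at 5 µM in the primary screen, cut at about 50% in these data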;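 note: plate controls were negative control wells for no effect and 2.5 mM tranylcypromine positive control for full effect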
CYP2C9 act = increases human cytochrome P450 2C9 activity; hit rate 1.4% among 96,000; recombinant CYP2C9, luciferin-H conversion, luminescence; hits give high values; factor 1 = untreated enzyme, 0 = blocked; P11712; activation factor at 5 µM;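 active = activation factor of 2 or more for CYP2C9 at a 5 µM dose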;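 note: 0 = sulfaphenazole-blocked wells and 1 = vehicle-only wells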
PLAP act = activates human placental alkaline phosphatase. purified PLAP enzyme, luminescent substrate read-out; hits give high values. hit rate 1.2% among 96,000. activation fold at 20 µM; in the data active = activation fold above about 2
Starred values were filed as active, the others as inactive.

SMILES | CYP2C19 activ | CYP2C9 inh | CYP2C19 inhib | CYP2C9 act | PLAP act
C=CCCCCCCCCc1nc(=S)[nH][nH]1 | 0.5 | 50.4* | 45.6 | 0.5 | 1.6
Cc1cccn2c(=O)c3cc(C#N)c(=O)n(CC4CCCO4)c3nc12 (centres undefined) | 0.8 | 15.2 | 24.1 | 0.8 | 1.1
CC(=O)NC1(c2ccccc2)CCN(c2nc(C)cc(C)n2)CC1 | 0.1 | 96.6* | 93.3* | 0 | 1.7
COc1cc(S(=O)(=O)N2CCCCCC2)c(OC)cc1Br | 0 | 74.7* | 96.3* | 0.3 | 0.8
COCCCN1C(=O)C(O)=C(C(=O)c2ccc(C)o2)C1c1cccc(Br)c1 (centres undefined) | 0.9 | 12.2 | 7.1 | 0.9 | 1.3
CCc1nnc(NC(=O)CSc2nnc(CNc3ccc(F)cc3)n2C2CCCCC2)s1 | 0.4 | 67.7* | 56.8* | 0.3 | 1.7
COc1ccc(-c2csc(N3CCC(C(N)=O)(N4CCCCC4)CC3)n2)cc1 | 1.2 | 15.3 | -16.3 | 0.8 | 1.2
O=C(NCCO)C(c1ccccc1)c1ccccc1 | 0.9 | -7.3 | 11.4 | 1.1 | 0.9
Cc1cc(Oc2ccccc2)nc(OCC#N)n1 | 0.7 | 1.9 | 31.8 | 1 | 1.2
Cc1ccccc1NC1=NS(=O)(=O)c2ccccc21 | 0.8 | 28.3 | 19.3 | 0.7 | 0.9
CC(=O)Cc1nsc(NC(=O)c2cc(-c3cccc(C(F)(F)F)c3)oc2C)n1 | 1 | 20.8 | -3.0 | 0.8 | 1.3
CN1C(=O)/C(=C2\SC(N3CCCCCC3)=NC2=O)c2ccccc21 | 0.6 | -170.2 | 44.9 | 2.7* | 1.4
COc1ccccc1OCC(=O)Nc1cccc(C(=O)N2CCOCC2)c1 | 1 | 16.8 | -0.8 | 0.8 | 1.4
COc1cc(/C=C/C(=O)NCc2cccnc2)cc(OC)c1OC | 0.9 | -1.1 | 14.5 | 1 | 1
OC(CNCc1ccco1)Cn1c2ccc(Br)cc2c2cc(Br)ccc21 (centres undefined) | 1 | 5.1 | -1.1 | 0.9 | 1.1
CN(C)CCCN1C(=O)c2oc3ccc(F)cc3c(=O)c2C1c1cccnc1 (centres undefined) | 0.9 | -9.6 | 8.4 | 1.1 | 1.5
Cc1ccc(C(=O)/C=C/c2c[nH]c3ccccc23)cc1 | 0.3 | 68.6* | 67.9* | 0.3 | 1
CCN(CC)S(=O)(=O)c1cccc(C(=O)N[C@H](C(=O)OCC(N)=O)C(C)C)c1 | 0.9 | 28.1 | 9.2 | 0.7 | 1.1
Cc1cccc(/C(N)=N/OC(=O)Cc2cccs2)c1 | 0.8 | 14.3 | 20.0 | 0.9 | 1
CC(C)C(OC(=O)CN1C(=O)COc2ccccc21)C(=O)NC1CCCC1 (centres undefined) | 0.8 | 23.6 | 18.2 | 0.8 | 1
O=C(CN1C(=O)c2cccc3cccc1c23)N1CCc2ccccc2C1 | 0.4 | -78.4 | 63.8* | 1.8 | 1.1
C#CC(C)(C)NC(=O)c1ccccc1OC | 1.2 | -138.1 | -15.3 | 2.4* | 1
CC(N=c1ccccn1C(=O)Nc1cccc(C(F)(F)F)c1)c1ccco1 (centres undefined) | 0.7 | 25.6 | 31.9 | 0.7 | 0.9
C(=N\N1CCN(C2c3ccccc3-c3ccccc32)CC1)/c1cccnc1 | 0.2 | 91.0* | 83.7* | 0.1 | 1.2
Cc1sc2ncn(CC(=O)OC(C)C(=O)NC(C)(C)C)c(=O)c2c1C (centres undefined) | 0.3 | 27.0 | 67.0* | 0.7 | 1.6
SMILES | CYP2C19 activ | CYP2C9 inh | CYP2C19 inhib | CYP2C9 act | PLAP act
COc1ccc(-c2nc(SCC(=O)Nc3cc(C)on3)n[nH]2)cc1 | 0.8 | 89.0* | 22.1 | 0.1 | 2.1*
O=C(COc1ccccc1Cl)NC(=S)Nc1cccc(NC(=O)c2ccccc2Cl)c1 | 0.7 | 66.9* | 25.5 | 0.3 | 0.9
CCOC(=O)C(CC)/C(C)=N/NC(=O)c1ccccc1[N+](=O)[O-] (centres undefined) | 0.6 | 12.6 | 38.3 | 0.9 | 1.1
Cc1ccc(C(=O)N2CCOCC2)cc1Cl | 1 | -16.4 | 2.3 | 1.2 | 1.1
C=CCn1c(SCC(=O)NC2CCCCC2)nnc1-c1sc(N)nc1C | 1 | 32.9 | 0.8 | 0.7 | 0.9
CC/C(=C\C(=O)c1ccncc1)Nc1ccc(O)cc1 | 0.1 | 40.8 | 86.9* | 0.6 | 0.9
CC1CCN(CCCOc2ccc(OCc3ccccc3)cc2)CC1 | 0.8 | 9.8 | 20.4 | 0.9 | 1.4
CC(C)C(OC(=O)c1cccs1)C(=O)NCc1cccs1 (centres undefined) | 0.1 | 65.5* | 91.4* | 0.3 | 0.7
CCn1c(SCc2nc3ccccc3nc2C)nnc1-c1cccs1 | 0.1 | -7.9 | 92.6* | 1.1 | 0.9

Source: PubChem BioAssay
